The list is not random: actives were taken first. Their share in the collection is about 4.6%.
VACV mCherry inh: qHTS for Stage-Specific Inhibitors of Vaccinia Orthopoxvirus: mCherry Reporter Primary qHTS | Vaccinia virus mCherry reporter infection, fluorescence | Potency, µM (series often up to 36.5 µM), most hits filed as inhibitors | 310,000 tested, 0.63% active; calls by dose curve; tested in A549 cells; also: nearly all actives have a fitted effect of over 35% in size
LASV entry inh: qHTS for Inhibitors of binding or entry into cells for Lassa Virus; AID 540256, 2011; Lassa virus pseudotype entry inhibition, cell reporter; 300,000 tested, 1.2% active; Potency, µM (highest dose often 37.9 µM), actives largely listed as inhibitors; calls by dose curve; tested in HEK293 cells; also: nearly all actives have a fitted effect of over 50% in size
HCV inhibitor: qHTS Assay for Inhibitors of Hepatitis C Virus (HCV); Huh7.5.1 HCVcc-Cre infection, luciferase reporter, 44 h; Potency, µM (highest dose often 41.8 µM), actives largely listed as inhibitors; 340,000 tested, 3.4% active; AID 651820, 2012; active = well fitted inhibition curve with a large enough effect; inconclusive = small, poorly fitted or top-dose-only effect, or another doubt; inactive = no such curve, though single readings can be large or run the other way
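Luciferase read-out (15 sec integration) after a 15 min room-temperature substrate step quantifies HCVcc-Cre infection. Cells, 1,000 per well, had compound added 4 h post-plating, then virus at ~0.5 moi, and were cultured 44 h.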
MARV entry inh: qHTS for inhibitors of binding or entry into cells for Marburg Virus; Potency, µM (series often up to 37.8 µM), usual class: inhibitors; 300,000 tested, 1.8% active; Marburg virus pseudotyped entry inhibition, cell reporter; calls by dose curve; tested in HEK293 cells
Vaccinia Venus: qHTS for Stage-Specific Inhibitors of Vaccinia Orthopoxvirus: Venus Reporter Primary qHTS | 330,000 tested, 0.46% active | AID 720580, 2013 | Potency, µM (top dose mostly 36.5 µM), hits mostly inhibitors | Vaccinia virus Venus reporter expression, fluorescence; calls by dose curve; tested in A549 cells; also: nearly all actives have a fitted effect of over 30% in size
A number is an active result; [ ] = dose if it differs, or a comment.

For Cc1cc(-c2cc(F)cc3c2OC(CNC(=O)[C@@H]2CCC(=O)N2)C3)ccc1F (some centres not stated) the results were VACV mCherry inh inactive and Vaccinia Venus inactive.
For CCCn1c(SCc2nc(-c3ccc(OC)c(OC)c3)no2)nnc1-c1ccccc1 the results were VACV mCherry inh inactive, LASV entry inh inactive, MARV entry inh 5.6µM and Vaccinia Venus inactive.
For O=C(CC1C=Cc2ccccc2N1C(=O)c1ccccc1)c1ccccc1 (configuration not stated) the results were VACV mCherry inh inactive, HCV inhibitor 10µM and Vaccinia Venus inactive.
Cc1cc(/C=C2/SC(=S)N(c3cccc(Cl)c3)C2=O)c(C)n1-c1cccnc1 was read as VACV mCherry inh inconclusive, LASV entry inh inconclusive, HCV inhibitor 2.2µM, MARV entry inh inconclusive and Vaccinia Venus inconclusive.
COc1cc(OC)c(OC)cc1CN1CCC(n2cc(C(=O)N3CCCCC3)nn2)CC1 was read as VACV mCherry inh inactive and Vaccinia Venus inactive.
CC(=O)N1c2ccc(S(=O)(=O)N3CCCC(C(=O)N4CCC(C)CC4)C3)cc2CC1C (configuration not stated) was read as VACV mCherry inh inactive, HCV inhibitor 11µM and Vaccinia Venus inconclusive.
Screening CCOC(=O)NN=C1C[C@@H](O)[C@@H](O)[C@@H]2[C@H]3C(=O)N(CC)C(=O)[C@@H]3CC[C@@H]12 returned LASV entry inh inconclusive and MARV entry inh inactive.
`O=C(Nc1nc(-c2ccc(Cl)s2)cs1)c1cccs1` gave VACV mCherry inh inconclusive, LASV entry inh inconclusive, HCV inhibitor 11.2µM, MARV entry inh inactive and Vaccinia Venus inconclusive.
`O=C1NCCc2c1[nH]c1ccc([N+](=O)[O-])cc21` gave VACV mCherry inh inactive, HCV inhibitor inconclusive, MARV entry inh inactive and Vaccinia Venus inactive.
For CC(C)=CCC12Oc3cc(O)ccc3C1(O)Oc1cc(O)c([C@H]3C=C(C)CC(c4ccc(O)cc4O)[C@H]3C(=O)c3ccc(O)cc3O)c(O)c1C2=O (some centres not stated) the results were VACV mCherry inh inactive, HCV inhibitor 13µM and Vaccinia Venus inactive.
`CNC(=O)C1CCC(Cn2c(=O)c3sccc3n(Cc3ccc(F)cc3)c2=O)CC1` (configuration not stated) gave VACV mCherry inh inactive, LASV entry inh inactive and Vaccinia Venus inactive.
O=C(Nc1ccc(F)c(F)c1)c1cnn2c1NC(=C1CC1)C=C2C(F)F was read as VACV mCherry inh inactive and Vaccinia Venus inactive.
For CCN(CC)C(=O)c1sc(N)c(C(=O)OC(C)C)c1C the results were LASV entry inh inactive, HCV inhibitor inactive and MARV entry inh inactive.
CCc1sc(C(=O)Nc2ncccc2O)cc1C was read as VACV mCherry inh inactive, LASV entry inh inconclusive, HCV inhibitor inactive, MARV entry inh 6.31µM and Vaccinia Venus inactive.
O=C(Nc1ccc(F)cc1F)c1ccc2c(c1)OCCO2 was read as VACV mCherry inh inactive, LASV entry inh inconclusive, HCV inhibitor inactive, MARV entry inh 2.8µM and Vaccinia Venus inactive.
COc1ccc(N2CC(NC(=O)C3CC3)CC2=O)cc1 (configuration not stated) was read as VACV mCherry inh inactive[7.34 µM], LASV entry inh inactive and Vaccinia Venus inactive[7.34 µM].
`Cc1cccnc1Nc1nc(-c2ccc(O)cc2O)cs1` gave VACV mCherry inh inactive, LASV entry inh inactive, HCV inhibitor inactive, MARV entry inh inconclusive and Vaccinia Venus inactive.
O=C(N/N=C/c1sc2ccccc2c1O)c1ccccc1 was read as VACV mCherry inh 10µM, LASV entry inh inconclusive, HCV inhibitor 4.5µM, MARV entry inh inconclusive and Vaccinia Venus inactive.
O=C(Nc1ccccc1)N(Cc1ccccc1)CC(O)C(F)(F)F (configuration not stated) was read as LASV entry inh inconclusive, HCV inhibitor inactive, MARV entry inh inconclusive and Vaccinia Venus inactive.
Screening CCCCCCCCCCCCCCCC[n+]1ccc(C)cc1 returned VACV mCherry inh inconclusive and Vaccinia Venus 28.2µM.
CN(C)c1ncnc2c1ccn2C1OC(CO)C(O)C1O (configuration not stated) was read as VACV mCherry inh inconclusive, LASV entry inh 3.5µM, HCV inhibitor inconclusive, MARV entry inh 2.2µM and Vaccinia Venus inconclusive.
Screening CC(C)CCC(C)N=Cc1c(O)n(Cc2ccccc2)c(=O)c2ccccc12 (configuration not stated) returned LASV entry inh inactive, HCV inhibitor inactive, MARV entry inh 13µM and Vaccinia Venus inactive.
COc1ccccc1C(=O)N[C@@H]1c2ccccc2C2(CCN(Cc3cnn(C)c3C)CC2)[C@H]1O was read as VACV mCherry inh inactive and Vaccinia Venus inactive.
`O=C(O)c1cccc(N/N=C/c2sc(N3CCOCC3)nc2-c2ccccc2)c1` gave VACV mCherry inh inactive, LASV entry inh inactive, HCV inhibitor inactive, MARV entry inh inconclusive and Vaccinia Venus inactive.
`CCC(C)(C)c1ccc(Oc2ccc(N)cc2)cc1` gave VACV mCherry inh inactive, LASV entry inh inconclusive, HCV inhibitor 4.5µM, MARV entry inh 4µM and Vaccinia Venus inconclusive.
Screening CC(=O)c1ccc(S(=O)(=O)Nc2ccc(-c3ccc(N4CCCCC4)nn3)cc2)cc1 returned VACV mCherry inh inactive, LASV entry inh inactive and Vaccinia Venus inactive.
Screening COc1ccc(OC)c(-c2cc(Cl)c3c(c2)CC(CNC(=O)c2cnn4cccnc24)O3)c1 (configuration not stated) returned VACV mCherry inh inactive and Vaccinia Venus inactive.
Screening Cc1ccc2c(C)c3ccc4ccccc4c3c[n+]2c1 returned VACV mCherry inh inactive, LASV entry inh inactive, HCV inhibitor 13µM, MARV entry inh inconclusive and Vaccinia Venus inactive.
`O=C(CCN1CCC2CCC(C2)C1)c1ccccc1` (configuration not stated) gave VACV mCherry inh inactive, LASV entry inh inactive, HCV inhibitor inactive, MARV entry inh inactive and Vaccinia Venus inactive.
Cn1nc(-c2ccccc2)nc2c(=O)n(C)c(=O)nc1-2 was read as VACV mCherry inh 1µM and Vaccinia Venus 1µM.
For CN(C)c1ccc(-n2cccc2/C=C/[N+](=O)[O-])cc1 the results were VACV mCherry inh inactive, LASV entry inh inconclusive, HCV inhibitor 10µM, MARV entry inh inconclusive and Vaccinia Venus inactive.
C=C(CCC(=O)c1ccccc1)C(=O)c1ccccc1 was read as VACV mCherry inh inactive, LASV entry inh inconclusive, HCV inhibitor inconclusive, MARV entry inh inconclusive and Vaccinia Venus inconclusive.
For CNc1ccc(/C=C2\C=Cc3ccccc32)cc1Br the results were VACV mCherry inh inconclusive and Vaccinia Venus inactive.
For OC(Br)C(O)C(O)N1CCCc2ccccc21 (configuration not stated) the results were VACV mCherry inh inactive and Vaccinia Venus inactive.
